Screening data from PubChem.
KB-V1 cytotox – qHTS assay for MDR1-selective chemotherapeutics: Primary screen using the drug-selected MDR subline cells KB-V1; KB-V1 MDR cells viability, CellTiter-Glo, 72 h; AID 1347076, 2019; 400,000 tested, 3.4% active; Potency, µM (series often up to 46.1 µM), hits mostly cytotoxic; further: potency means the concentration at half of the fitted maximal effect; nearly all actives have a fitted effect of over 60% in size
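KB-V1, DMEM (no phenol red) + 10% FBS; cpd pin-transferred, titration series; 72 h, 37 degrees C; CellTiter-Glo, luminescence. Data normalized, curve-fit.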
KB-3-1 tox – qHTS assay for MDR1-selective chemotherapeutics: Primary screen using the parental adenocarcinoma cell KB-3-1. KB-3-1 viability, CellTiter-Glo ATP luminescence, 72 h. Potency, µM (titrated, usually from 46.1 µM), hits mostly cytotoxic. 400,000 tested, 1.4% active; further: potency means the concentration at half of the fitted maximal effect; nearly all actives have a fitted effect of over 60% in size
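Screening of KB-3-1 cells (DMEM, 10% FBS, phenol-red free) ran from lowest to highest compound concentration; after 72 h at 37 °C viability was read luminescently and curves fitted.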
IL1B secr inh – qHTS for Inhibitors of Inflammasome Signaling: IL-1-beta AlphaLISA Primary Screen. 360,000 tested, 4.7% active. THP-1 LPS/ATP IL-1B secretion, AlphaLISA, 16 h; stronger effect = lower value. activity change, % at 57.5 µM; in the data active means activity change below about -50%; inconclusive means mostly about -30% to -49%
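THP-1 cells pretreated 1 hr with compounds (up to 57.5 uM final), then stimulated with LPS (250 ng/mL final) plus ATP (1.25 mM final); secreted IL-1B measured by AlphaLISA after 16 hr, decreased signal indicating inhibition.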
HT1080 IDH1KD tx – qHTS for induction of synthetic lethality in tumor cells producing 2HG: qHTS for the HT-1080-IDH1KD cell line | Potency, µM (titrated, usually from 46.1 µM), for the others: top-dose activity, negative = toxicity, actives largely listed as cytotoxic | 360,000 tested, 2% active | HT-1080 IDH1 knockdown viability, ATP luminescence, 48 h;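 further: potency means the concentration at half of the fitted maximal effect; 0% = DMSO wells and -100% = cell-free medium wells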
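In this qHTS, HT-1080 cells depleted of IDH1 are exposed for 48 h at 37 °C to compound titrations. Toxicity is scored from CellTiter-Glo luminescence, with DMSO as full viability and medium alone as none.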
HT1080-NT tox – qHTS for induction of synthetic lethality in tumor cells producing 2HG: qHTS for the HT-1080-NT fibrosarcoma cell line | HT-1080-NT fibrosarcoma viability, CellTiter-Glo ATP luminescence, 48 h | Potency, µM (top dose mostly 46.1 µM), for inactives: at the highest dose activity, negative = less viability, actives largely listed as cytotoxic | 360,000 tested, 1.6% active | AID 686970, 2013;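 further: NT is the 2HG producing partner of a matched IDH1 knockdown line; potency means the concentration at half of the fitted maximal effect; 0% = DMSO-treated cells and -100% = media-only wells without cells; nearly all actives have a fitted effect of over 55% in size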
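A 48-hour cytotoxicity screen used HT-1080-NT cells plated 2 hours before compound delivery. ATP-based CellTiter-Glo luminescence measured viability, normalized to DMSO and no-cell controls.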
* marks the source's active call; other numbers are inactive results; i = inactive; ? = inconclusive; . = no result shown; [ ] = dose if it differs, or a comment. An excerpt weighted towards active compounds, which were near 8.8% of everything screened. Unless noted, the call rests on the fitted dose curve; in most records, active means well fitted curve in the direction sought with a large enough effect; inconclusive means small, poorly fitted or top-dose-only effect, or another doubt; inactive means no such curve, though single readings can be large; an effect the other way counts as inactive or inconclusive. Unless noted, on the % scale 0 is the no-effect control and ±100 the full control effect.

SMILES	KB-V1 cytotox	KB-3-1 tox	IL1B secr inh	HT1080 IDH1KD tx	HT1080-NT tox
O=C(Nc1ccc(F)cc1F)N1CCc2c(sc3c2CCCC3)C1c1ccc(F)cc1 (configuration not stated)	?	i	.	.	.
COc1ccccc1CN1CCC(CNS(=O)(=O)c2cc(-c3onc(C)c3C)ccc2OC)CC1	i	i	?	18µM*	18µM*
CCc1ccc(NC(=O)[C@H](Cc2c[nH]c3ccccc23)NC(=O)[C@@H]2Cc3ccccc3CN2)cc1	?	5.2µM*	-3	?	?
CC(NC(=O)c1ccco1)C(=O)OCC(=O)N1CCCCCC1 (configuration not stated)	?	i	22	0%	1%
CC(C)N1C/C(=C/c2cccnc2)C(=O)/C(=C/c2cccnc2)C1	15µM*	?	-104*	5.8µM*	6.5µM*
CCc1ccc(N(C2C=CS(=O)(=O)C2)S(=O)(=O)c2ccccc2)cc1 (configuration not stated)	i	i	?	0%	0%
COc1ccc(CN(Cc2nc3ccccc3c(=O)[nH]2)C(=O)NC2CCCCC2)cc1	i	i	-58*	-9%	-10%
O=C(c1cn(-c2ccccc2)nc1-c1ccc(F)cc1)N1CCOCC1	i	i	-12	19%	13%
Cc1cccc(NC(=O)CSc2nnc(-c3ccccc3C)o2)c1	?	i	0	4%	14%
O=C(NC1CCN(Cc2ccccc2)CC1)C12CC3CC(CC(C3)C1)C2	26µM*	i	19	-8%	-8%
COc1ccccc1NC(=O)CSc1nnc(CNC(=O)c2cccs2)o1	?	i	-77*	5%	3%
CN(C)CCNc1c2c(nc3nnnn13)CCCC2	i	i	-1	3%	-1%
CCC(=O)Nc1nc(CC(=O)Nc2ccccc2)cs1	26µM*	i	16	-2%	1%
O=C(Nc1nc(-c2ccccn2)cs1)c1ccc(Cl)s1	?	?	89	4.1µM*	?
Cc1cc(-c2ccccc2)nc(N/N=C/c2ccc(O)cc2O)n1	?	?	-89*	2.1µM*	?
CCOc1ccc(-n2c(C)nc3cc(C(=O)NC4CCCC4)ccc32)cc1	i	i	.	.	.
Cc1cccc2sc(N(CCCN(C)C)C(=O)c3nc4ccccc4s3)nc12	i	i	-1	-1%	1%
O=C(CCNS(=O)(=O)c1ccccc1F)N1CCN(C/C=C/c2ccccc2)CC1	?	i	-20	-11%	1%
Cc1ccc(OCCCCn2ccnc2C)c(C)c1	?	i	-56*	-16%	-25%
COCOCCn1cc(CN2CCS(=O)(=O)N(Cc3ccc(-c4cccc(CO)c4)cc3)C(C)C2=O)nn1 (configuration not stated)	i	i	2	11%	6%
COc1ccc(NC(=O)/C(C#N)=C\c2cc(C)n(-c3ccc4c(c3)OCO4)c2C)cc1	2.1µM*	?	0	2.1µM*	1.8µM*
COc1cccc(/C=C2\SC(=O)N(CC(=O)NC3C=CS(=O)(=O)C3)C2=O)c1 (configuration not stated)	?	i	-99*	-3%	-10%
O=C(Nc1cc(=O)c2ccccc2o1)N1CCOCC1	?	i	3	-11%	-6%
CC(C)(C)c1ccc2c(c1)OC(C(=O)N/N=C\c1ccc[nH]1)CO2 (configuration not stated)	i	i	-12	3.7µM*	?
CCC(=O)N(Cc1ccc(C)cc1)Cc1cc2cc3c(cc2[nH]c1=O)OCO3	12µM*	i	0	-15%	5%
SMILES	KB-V1 cytotox	KB-3-1 tox	IL1B secr inh	HT1080 IDH1KD tx	HT1080-NT tox
O=C(Nc1ccc(F)c(Cl)c1)c1cc(C2CCCCN2C(=O)c2ccc3c(c2)CCO3)on1 (configuration not stated)	i	i	-21	0%	-5%
Cc1cc(C(=O)Nc2ccncc2)ccc1[N+](=O)[O-]	i	i	-4	5%	10%
O=C(Nc1ccc2c(c1)OCCO2)c1ccc(Br)s1	13µM*	18µM*	-76*	-1%	-5%
CC(C)COc1ccc(C(=O)CCN2CCCCC2)cc1	i	15µM*	0	?	18µM*
O=C(CNC(=O)c1ccc(Br)cc1)c1ccc(Br)cc1	i	i	6	19%	12%
Cc1nn(CC(C)C(=O)N2CCN(S(=O)(=O)c3ccc(Cl)cc3)CC2)c(C)c1C (configuration not stated)	21µM*	i	26	6%	2%
CCOc1ccc(N2C(=O)CC(NCCNc3ccc(C(=O)c4cccs4)cc3)C2=O)cc1 (configuration not stated)	i	i	14	-2%	-11%
Cc1c(C(=O)N(CCc2ccccc2)Cc2ccccc2)cccc1[N+](=O)[O-]	i	i	-82*	?	?
C[C@@H]1CN([C@H](C)CO)C(=O)CCCn2nncc2CO[C@H]1CN(C)Cc1ccccc1C(F)(F)F	i	i	-9	5%	6%
Clc1ccc(C2=CSC3=NCCN23)c(Cl)c1	i	i	-51*	-15%	5%
CCOC(=O)C(C)NC(=O)CCc1nnc2ccc(N3CCC(C)CC3)nn12 (configuration not stated)	i	i	-97*	-12%	-11%
c1ccc(Cn2c(CSc3nnnn3-c3ccccc3)nc3ccccc32)cc1	i	i	9	18%	-1%
COCCCNC(=O)N1CCN(c2nnc(C)c3c(C)n(-c4ccc(Cl)cc4)nc23)CC1	i	i	.	.	.
CN(Cc1nc(-c2ccc(Cl)cc2)no1)C(=O)c1ccc2c(c1)OCO2	i	i	-12	1%	0%
COc1ccc(CCNC(=O)C2CCN(Cc3nc(-c4cccc(Cl)c4)oc3C)CC2)cc1OC	3.3µM*	?	-3	-24%	-10%
O=C(COc1ccccc1Cl)Nc1ccc2[nH]c(=O)[nH]c2c1	0.52µM*	1.5µM*	-4	6%	6%
